Efflux pump mplx: blocks antifungal efflux pumps in multiplex yeast assay. S. cerevisiae Candida pump triplex, Nile Red efflux. inhibition, % at 10 µM. actives 0.44% (n = 330,000). AID 485275;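 active = plate passing quality check with inhibition over a set limit, or well fluorescence over plate mean plus 4 SD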;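 note: Nile Red retained in pooled yeast measured as flow cytometry median fluorescence; higher means more Nile Red kept so more efflux inhibition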
SRC1 inh: inhibits human SRC1 coactivator. Q15788. HEK293 GAL4-SRC1 luciferase reporter, luminescence. inhibition, % at 3.6 µM. actives 0.12% (n = 360,000). AID 588354;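 active = inhibition above the campaign mean plus 3 SD, with each screening campaign given its own cutoff, cut at about 60% in these data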
NR5A2 inv ag: suppresses constitutive activity of human LRH-1; HEK293T StAR-luciferase reporter, LRH-1 transfected, 24 h; inhibition, % at 3.6 µM; actives 0.13% (n = 360,000); AID 602396;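 active = inhibition above the mean inhibition of all tested compounds plus 3 SD, cut at about 73% in these data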
NCOA2 inhibitor: human SRC2 (NCOA2) inhibition. actives 0.17% (n = 370,000). inhibition, % at 9 µM. HEK293 GAL4-SRC2 luciferase reporter, luminescence. AID 651957;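 active = inhibition above the mean inhibition of all tested compounds plus 3 SD, set per campaign, cut at about 52% in these data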
Target sequence (Q15596 whole entry, looked up, the tested form may be a part): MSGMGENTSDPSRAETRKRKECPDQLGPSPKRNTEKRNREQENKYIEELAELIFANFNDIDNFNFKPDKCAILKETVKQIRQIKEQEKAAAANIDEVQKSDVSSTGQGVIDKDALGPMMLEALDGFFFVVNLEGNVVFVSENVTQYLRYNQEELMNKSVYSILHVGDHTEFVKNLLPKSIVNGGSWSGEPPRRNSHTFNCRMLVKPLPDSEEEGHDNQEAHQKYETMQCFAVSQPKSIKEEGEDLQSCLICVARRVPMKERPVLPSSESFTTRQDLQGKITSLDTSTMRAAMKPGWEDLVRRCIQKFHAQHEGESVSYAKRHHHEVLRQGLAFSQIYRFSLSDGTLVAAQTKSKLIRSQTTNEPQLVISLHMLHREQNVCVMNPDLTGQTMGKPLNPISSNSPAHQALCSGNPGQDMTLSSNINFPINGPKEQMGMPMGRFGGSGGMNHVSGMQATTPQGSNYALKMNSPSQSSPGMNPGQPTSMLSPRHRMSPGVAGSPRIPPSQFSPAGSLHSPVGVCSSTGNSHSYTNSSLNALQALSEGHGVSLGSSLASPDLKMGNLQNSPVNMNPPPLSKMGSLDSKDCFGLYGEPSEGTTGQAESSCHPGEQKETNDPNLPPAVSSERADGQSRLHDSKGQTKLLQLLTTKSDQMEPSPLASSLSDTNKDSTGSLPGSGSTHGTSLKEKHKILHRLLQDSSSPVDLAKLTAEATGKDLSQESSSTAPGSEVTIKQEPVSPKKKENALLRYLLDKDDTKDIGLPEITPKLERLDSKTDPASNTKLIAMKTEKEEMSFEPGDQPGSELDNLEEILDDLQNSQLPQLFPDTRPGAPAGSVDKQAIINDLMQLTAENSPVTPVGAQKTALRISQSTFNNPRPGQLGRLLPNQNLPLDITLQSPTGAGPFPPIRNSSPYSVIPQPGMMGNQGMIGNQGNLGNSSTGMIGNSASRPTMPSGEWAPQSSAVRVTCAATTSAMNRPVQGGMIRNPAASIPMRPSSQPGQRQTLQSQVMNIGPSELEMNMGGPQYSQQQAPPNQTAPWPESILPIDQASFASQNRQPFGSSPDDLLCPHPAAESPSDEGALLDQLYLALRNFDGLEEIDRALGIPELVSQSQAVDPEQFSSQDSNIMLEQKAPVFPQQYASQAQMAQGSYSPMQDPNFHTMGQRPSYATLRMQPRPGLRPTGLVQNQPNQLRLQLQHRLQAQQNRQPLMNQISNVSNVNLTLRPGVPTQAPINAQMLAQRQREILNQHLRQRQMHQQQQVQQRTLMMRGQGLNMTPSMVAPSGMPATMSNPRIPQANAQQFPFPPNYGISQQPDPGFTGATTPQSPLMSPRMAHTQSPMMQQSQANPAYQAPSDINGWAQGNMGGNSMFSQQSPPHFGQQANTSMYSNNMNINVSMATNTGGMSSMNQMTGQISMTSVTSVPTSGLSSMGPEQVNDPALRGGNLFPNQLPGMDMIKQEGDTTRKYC
NCOA3 inh: inhibits human SRC3 coactivator. HEK293 GAL4-SRC3 luciferase reporter, luminescence. inhibition, % at 3.6 µM. Q9Y6Q9. actives 0.17% (n = 360,000);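 active = inhibition above a per-campaign cutoff, the mean of all compounds plus 3 SD, cut at about 60% in these data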;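 note: higher means less SRC3-driven luciferase light from the GAL4 reporter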
COUP-TFII inh: NR2F2 (human) inhibition, primary screen; actives 0.7% (n = 370,000); P24468; HEK293T NGFI-A luciferase reporter, luminescence; inhibition, % at 8.6 µM;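 active = inhibition above a per-plate cutoff, mean inhibition of test wells between control levels plus 3 SD, cut at about 38% in these data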;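 note: cells cotransfected with COUP-TFII expression vector driving the NGFI-A reporter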
VP16 Luc counter: inhibits VP16 reporter, flagging COUP-TFII antagonist hits. shares compounds with COUP-TFII inh. HEK293 Gal4-VP16 luciferase reporter, luminescence. inhibition, % at 8.5 µM. actives 25% (n = 2,500). AID 687007; in the data active = inhibition above about 13%
NR2F2 inh conf: COUP-TFII (NR2F2) inhibition, confirmation assay; inhibition, % at 8.5 µM; actives 45% (n = 2,500); HEK293 NGFI-A luciferase reporter, luminescence; shares compounds with COUP-TFII inh;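 active = mean inhibition over three repeats above a set limit taken from the earlier primary screen, cut at about 38% in these data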
Hits are given with their value; i = inactive; nt = no result shown. Only some compounds are listed: those with a hit (about 1.2% of all), similar ones and a draw of the others.

SMILES	Efflux pump mplx	SRC1 inh	NR5A2 inv ag	NCOA2 inhibitor	NCOA3 inh	COUP-TFII inh	VP16 Luc counter	NR2F2 inh conf
COC1CC2C=C(C)C=CC=CC(=O)NC(c3ccccc3)CC=CCCC(O)CC(=O)C2=C1O (stereo unspecified)	nt	i	99	i	78	72	50	73
CCc1ccc(CN2CCN(C(=O)Cc3ccccc3)CC2)cc1	i	i	i	i	i	i	nt	nt
CCOP(=O)(OCC)C(O)c1ccc(OC)cc1 (stereo unspecified)	i	i	i	i	i	i	nt	nt
CC1(CCl)CN1S(=O)(=O)c1ccccc1 (stereo unspecified)	i	i	i	i	i	i	nt	nt
O=C1C(=O)c2cccc3cccc1c23	i	i	i	i	i	i	nt	nt
C[C@]12CCC(=O)C=C1CCC1C2CC[C@@]2(C)C1CC[C@]2(C)O (stereo partly specified)	i	i	i	i	i	i	nt	nt
CN1CCN(c2ccc(S(C)(=O)=O)cc2[N+](=O)[O-])CC1	i	i	i	i	i	i	nt	nt
COc1ccc(-c2cc(-c3ccccc3)[n+](C)c(-c3ccccc3)c2)cc1	i	i	74	i	70	46	16	53
CN(c1ccc(OCC(=O)N2CCN(C/C=C/c3ccccc3)CC2)cc1)S(=O)(=O)c1cccs1	i	i	i	i	i	38	i	38
C=Cc1cc(OC)c2c(c1)c(=O)oc1c2cc(OC)c2c(O)ccc(C3OC(C)C(O)C(C)(O)C3O)c21 (stereo unspecified)	nt	i	i	66	i	59	24	i
O=C1C(=O)c2ccccc2-c2ccccc21	i	95	103	95	95	109	96	110
COc1ccc(CNC(=O)CCC(=O)N2C[C@H]3C[C@H](C2)c2cccc(=O)n2C3)cc1	i	i	i	i	i	i	nt	nt
C[C@@H]1CN([C@@H](C)CO)C(=O)CCCn2nncc2CO[C@@H]1CN(C)C(=O)Oc1ccccc1	nt	i	i	i	i	i	nt	nt
NC(=O)c1cn(C2OC(CO)C(O)C2O)c2ncnc(N)c12 (stereo unspecified)	i	91	98	62	89	72	56	86
Oc1ccccc1-[n+]1c(-c2ccccc2)cc(-c2ccccc2)cc1-c1ccccc1	i	i	i	i	i	i	nt	nt
O=c1[nH]c2ccccc2n1C1CCN(C(c2ccccc2OC(F)(F)F)c2nnnn2Cc2ccccc2)CC1 (stereo unspecified)	nt	i	i	i	i	42	15	i
O=[N+]([O-])c1cccc(CN2CCN(Cc3ccc(Cl)cc3)CC2)c1	i	i	i	i	i	i	nt	nt
O=[N+]([O-])c1cc(F)c(N2CCCC2)cc1N1CCNCC1	i	nt	nt	nt	nt	nt	nt	nt
CCN1CCN(C(=O)COc2ccc3c(c2)C(=O)CC2(CCN(C(C)=O)CC2)O3)CC1	i	i	i	i	i	i	nt	nt
CC(C)c1oc(=O)cc2c1[C@@H](O)[C@H]1OC(=O)[C@@]3(C)C[C@@H](O)[C@@H](O)[C@@]2(C)C13 (stereo partly specified)	i	i	92	i	76	41	i	i
COC(=O)C1=C(c2ccc(F)cc2OCc2ccccc2)C[C@@H]2CC[C@H]1N2C(=O)NCc1ccc([N+](=O)[O-])cc1	i	i	i	i	i	i	nt	nt
CCOC(=O)c1c(C)n(CCOC)c2ccc(O)cc12	i	i	i	i	i	i	nt	nt
CSc1nc(C)c(Br)c(N2CC2)n1	nt	i	i	i	i	i	nt	nt
O=C(Nc1ccc(OC(=O)N2CCCCC2)cc1)N1CCOCC1	i	i	i	84	i	78	29	i
CN1C(=O)C(=Cc2cn(CC(=O)N3CCCCC3)c3ccccc23)C(=O)N(C)C1=O	i	i	i	nt	i	nt	nt	nt
SMILES	Efflux pump mplx	SRC1 inh	NR5A2 inv ag	NCOA2 inhibitor	NCOA3 inh	COUP-TFII inh	VP16 Luc counter	NR2F2 inh conf
Cc1ccccc1-[n+]1c(-c2ccccc2)cc(-c2ccccc2)cc1-c1ccccc1	nt	i	i	i	67	68	22	77
O=C(Nc1ccncc1)c1cccn(Cc2ccccc2)c1=O	i	i	i	i	i	66	i	51
O=C(Nc1ccccc1)c1cccn(Cc2ccccc2)c1=O	i	i	i	i	i	i	nt	nt
CC(C)(C)c1ccc(CSc2cnn(C(C)(C)C)c(=O)c2Cl)cc1	i	i	i	i	i	71	i	61
CCC1CN2CCc3cc(OC)c(OC)cc3C2CC1CC1NCCc2c1[nH]c1ccc(O)cc21 (stereo unspecified)	nt	96	98	69	95	91	24	90
COc1ccc(CC2C(=O)NC(C)C(=O)N(C)C3C(=O)N(C)C(Cc4ccc(O)c(c4)Oc4ccc(cc4)C3O)C(=O)NC(C)C(=O)NC(C)C(=O)N2C)cc1 (stereo unspecified)	nt	96	99	75	94	89	27	91
C[n+]1c(-c2ccccc2)cc(CCCCc2cc(-c3ccccc3)[n+](C)c(-c3ccccc3)c2)cc1-c1ccccc1	i	i	i	i	i	i	nt	nt
COc1ccc2c(c1OC)CN1CCc3cc4c(cc3[C@H]1C2)OCO4	i	i	i	nt	i	nt	nt	nt
CCN(CCO)c1ccc(N=Cc2c(O)n(C)c(=S)[nH]c2=O)cc1	i	i	i	i	i	i	nt	nt
CC1CC(C)(O)CC(C(O)CC2CC(=O)NC(=O)C2)C1=O (stereo unspecified)	nt	94	98	72	93	87	i	75
O=C1NC(=O)C(=Cc2c(Cl)cccc2Cl)C(=O)N1	nt	i	i	i	i	i	nt	nt
CC(C)c1oc(=O)cc2c1[C@@H](O)[C@H]1OC(=O)[C@@]3(C)CC[C@@H](O)[C@@]2(C)C13 (stereo partly specified)	i	i	i	i	62	42	i	i
COC(=O)C1=C(c2ccc3ccccc3c2)C[C@@H]2CC[C@H]1N2C(=O)NCc1ccco1	i	i	i	i	i	i	nt	nt
N#Cc1cn(C2OC(CO)C(O)C2O)c2ncnc(N)c12 (stereo unspecified)	nt	i	97	61	i	47	i	i
C[C@@H]1O[C@@H](O[C@H]2C[C@@H](O)[C@]3(CO)[C@@H]4C(CC[C@]3(O)C2)[C@@]2(O)CC[C@H](C3COC(=O)C3)[C@@]2(C)C[C@H]4O)[C@H](O)[C@H](O)[C@H]1O (stereo partly specified)	i	i	99	i	67	64	14	58
COc1ccc(CC2=NCCc3cc(OC)c(OC)cc32)cc1OC	nt	i	i	i	i	i	nt	nt
CN1CCN(Cc2cn3cccnc3n2)CC1	i	i	i	i	i	i	nt	nt
CN1CCN(c2ccc([N+](=O)[O-])c3no[n+]([O-])c23)CC1	i	96	93	94	94	98	96	109
CC(=O)O[C@H]1C[C@@H]2OC3C=C(C)CCC3(C)[C@@]1(C)[C@@]21CO1 (stereo partly specified)	nt	94	97	69	92	77	16	72
CC(=O)OC1CC2OC3C=C(C)CCC3(C)C1(C)C21CO1 (stereo unspecified)	nt	96	103	69	95	85	17	72
